Measurements: the supplement of paper PMC6555819

tested on: VDR:RXRa (NR concentration 270 nM, RXRa partner concentration 90 nM); test: PBM binding z-score (relative to random genomic background probes); higher = stronger binding; sequences stand for … in GC…GCGATTGACAGCGTAGAATGAAGG
Experimental: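 Protein-binding microarray (Agilent 4x180K custom design, double-stranded 60-nt probes: 5' GC cap, 34-nt variable region, 24-nt constant primer region; full probe sequence given). Purified or IVT nuclear receptor:RXRα heterodimers (3:1 NR:RXRα, mostly 270:90 nM) or homodimers were incubated for 1 h in PBS with 2% milk and no ligand, then detected with Alexa488 antibodies. Fluorescence from o1-orientation probes (~5 replicates averaged) was converted to z-scores against 500 random hg19 background probes. Variable regions are seed direct-repeat (DR0–DR5) sites, all their single-nucleotide variants and half-site ablations.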

Question: For CGTCCAAGGTCAAAGGTCGGTGAAGAGATGACGG, which PBM binding z-score is on record?
Answer: 5.32

Question: Which PBM binding z-score does the source give for CCTACTGGGCCAAAAAGGTCATTGAGGCCGATAA here?
Answer: 6.03

Question: How did the PBM binding z-score turn out when TCTGCTAGGTCAACGATTGTCAGCTAATCTGCTA was run?
Answer: 0.993

Question: With CGTCCAAGGTCAATGCTAGGTCAGTGAGAGCATT as the sequence, how does the PBM binding z-score read?
Answer: 5.11

Question: With GCATATAGGTAATGCAAGGTGAAAGTCCGATTGT as the sequence, how does the PBM binding z-score read?
Answer: 0.358

Question: With TAGCCTAGGTCAGATCGGGCCAGTAGACGCTATA as the sequence, how does the PBM binding z-score read?
Answer: 0.169

Question: Which PBM binding z-score does the source give for CCTGCTAGGTCACGGTCAGCTAATCTACAGTATG here?
Answer: 2.5

Question: How did the PBM binding z-score turn out when TCTTGAAGATCAATAGAGGTTAAGAAAGTGCGCT was run?
Answer: 1.92

Question: With TCATATAGGTGAATGCTAGGTGAAAGTCCGATCT as the sequence, how does the PBM binding z-score read?
Answer: 0.699

Question: Which PBM binding z-score does the source give for GCTAGCAGGCCATTTGGGACACTCAATGACGGGC here?
Answer: -0.447

Question: CTTCGGAGGACAACAGGAGGTCAGAGCTGCCAGA was tested. Which PBM binding z-score did it give?
Answer: 2.12

Question: How did the PBM binding z-score turn out when CTCGAGAGGTCGTGCTCAGGTGAGTATACCAAAC was run?
Answer: 3.37

Question: TCTTGTAGATCAAGCAGGTTAATAAAGCCTGAGT was tested. Which PBM binding z-score did it give?
Answer: 0.675

Question: ATCGAAAGGTCGAAGGTTAGTATACCCACCCGAA was tested. Which PBM binding z-score did it give?
Answer: 3.14

Question: For GGATCGAGGGCAAGTTGATAGCAGAGTTTGATGG, which PBM binding z-score is on record?
Answer: 0.959

Question: With AGAATGAGGCTACCAAAGATCAGGGAAACGCTTG as the sequence, how does the PBM binding z-score read?
Answer: -0.544

Question: CAAACTAGGTGACAGAGGTCAAAGTCCGTGCGTA was tested. Which PBM binding z-score did it give?
Answer: 6.42

Question: For CCTAGCAGGCCAATCTGGTTCACTCAAGGCTTGA, which PBM binding z-score is on record?
Answer: 0.38

Question: For CCTTACGGGACACTCCAGGTTATAGCATCGGAGT, which PBM binding z-score is on record?
Answer: -0.0817

Question: How did the PBM binding z-score turn out when ACTAGTTGATCAGCTGAGGTCACACACAATTCGG was run?
Answer: 4.02

Question: How did the PBM binding z-score turn out when TCATAGAGGTAAACAGGTGAAAGTCCGTAAGTTA was run?
Answer: 0.83

Question: How did the PBM binding z-score turn out when ACAGACAGGTGATCAAGGTAACTCAGGCTATCAT was run?
Answer: 0.483

Question: How did the PBM binding z-score turn out when CCTTACGGGTCAAGGTTTTAGCACGGGTGGTACG was run?
Answer: 2.82

Question: TGACCAAGGTGAGCTGAGGTCGTTGATCCAACTC was tested. Which PBM binding z-score did it give?
Answer: 3.9

Question: For TAGCCTAGGTCATTCCGGGGCCAGTATAGAAAGC, which PBM binding z-score is on record?
Answer: 2.94

Question: For CGAACGAGGGCATGAGCTGATAGCAAATGCCGAT, which PBM binding z-score is on record?
Answer: 0.355

Question: For ATCTCTAGGTAACGAGTTCAGTGAAAGAGAGGAC, which PBM binding z-score is on record?
Answer: 3.5

Question: Which PBM binding z-score does the source give for ATTTGTAGGTTAGCTGGGGTCATTCAGACTAGGC here?
Answer: 6.42

Question: For CCTAGCGGGCCAATCTGGGTCACTCAAGGCTTGA, which PBM binding z-score is on record?
Answer: 0.28

Question: For AATACAGGGTCATCGTAGGCCAGTGTACGCACAG, which PBM binding z-score is on record?
Answer: 5.18

Question: For CCTGCTAGGTCAATGTTCAGCTAAAGCAGCTCGC, which PBM binding z-score is on record?
Answer: 1.05

Question: Which PBM binding z-score does the source give for ATCTCTAGGTAACCAAGGTCAGTGAATGCCGAAC here?
Answer: 3.67

Question: Which PBM binding z-score does the source give for TAGCCTAGGTCAGATCGGGCCAGAATACGCTATA here?
Answer: 0.522

Question: Which PBM binding z-score does the source give for TCTATTAGTTGATTAGGGCATCCGAAACAGCGGA here?
Answer: 0.719

Question: For CGTCCAAGATCAATGCTAGGTCAGTGAAAGCATT, which PBM binding z-score is on record?
Answer: 0.425

Question: For AGTCAAGGTTCATCTAGGTAACGTAAGATATGCT, which PBM binding z-score is on record?
Answer: 4.56

Question: How did the PBM binding z-score turn out when TCATAGAGGTAAAAGGTGAAAGTCGGTGTGGTAA was run?
Answer: 1.48

Question: Which PBM binding z-score does the source give for ACTCGTAGGACAAAGGTCAGAGCTACGCCAGTGA here?
Answer: 2.89

Question: Which PBM binding z-score does the source give for CCTACTGGGCTAAAGGTCATTGATTCCAATGCTC here?
Answer: 4.38

Question: CGAACTGGGTCATTGACAGGACAGTGAATAGTAA was tested. Which PBM binding z-score did it give?
Answer: 2.05
